Measurements published in the OligoGym collection.

Molecular target: HHATL
Assay: pooled miR-30 sensor sort-seq; sequence = guide strand
Settings: shRNA
Further: reference of the scale not given here.

Row | Sequence | sensor-assay potency score (higher = more potent)
1 | TAGCAAACAGCACATGTCCGGA | -0.627
2 | ATATTTGCAAAGCCAGTCGTTG | -0.866
3 | TTAGCAAACAGCACATGTCCGG | -0.577
4 | TTGGCGAACTTGAGGTCGCTGG | -0.951
5 | TTGTACATGATGATGGCCCAGA | -0.478
6 | TTGAGCAGGTCAGCTAAGGAGT | -0.763
7 | TACACATATTTGCAAAGCCAGT | -1.98
8 | TAGAGTGCGGTGATGCACTTGG | 0.641
9 | TTTGGGGCAACCATCGTGCAGA | -0.825
10 | TACACAGCATACATCCAGGAGC | -1.03

Molecular target: HIC1
Assay: as above
Settings: shRNA

Row | Sequence | sensor-assay potency score (higher = more potent)
11 | TGCTCTTGTAGTCGTCGCCGTC | -0.864
12 | TAGTCGTCGCCGTCGCCGCCCG | -0.822
13 | TTGCGTTGCTGTGCGAACTTGC | -0.297
14 | TACAGCTCGGCGCAGTGCGTGT | -1.35
15 | TTGTAGTCGTCGCCGTCGCCGC | -1.19
16 | TTGTCGCACGACGCGCAGCGGT | -1.62
17 | TTCTTGGACAGGTCCAGGCCAC | -0.94
18 | TTGTAGCTCTTGTCGCACGACG | -1.22
19 | TTCAGCTGCTCAGAGCTGGGGA | -0.306
20 | TGAGGTTGCGTTGCTGTGCGAA | -0.814
21 | ATCGTGTCCAGCATCGTCTGCC | -0.128

Molecular target: HINT3
Assay: as above
Settings: shRNA

Row | Sequence | sensor-assay potency score (higher = more potent)
22 | TTGATTAACAGAATTTGTCTTA | 0.577
23 | TATCATATATATAAAATCCTTA | -0.582
24 | TATCTTTGAAGCAAATTAGGTC | -0.138
25 | TATAACTGACTACTTACTGAGA | -0.693
26 | TCTTAGGAAACAGACATTCAGA | -1.03
27 | TTCTACTTGATCTTTCCTTAGA | -0.545
28 | TACCACTTCATGCTGAACCAAG | -0.805
29 | TTGACTCTATAAACCAACTTGG | -0.569
30 | TTTTCCAACAGTTACCATGTTC | -0.723
31 | TAACTGACTACTTACTGAGAAA | -1.61
32 | TTTGAAGCAAATTAGGTCCTCA | 0.444
33 | ATTGACTCTATAAACCAACTTG | -0.483

Molecular target: HIP1R
Assay: as above
Settings: shRNA

Row | Sequence | sensor-assay potency score (higher = more potent)
34 | TACCTCATCTGTCACCTCCAGG | -0.947
35 | TTGAACAGGAGCTTGACCGTGT | 0.954
36 | TTGAAGTACAGCATGTCGGAGG | -0.0916
37 | TTGAGCTGTCGGAAAACTGATT | -1.02
38 | TTGAGGTGGAAGGAGATCTTGG | -0.812
39 | TTGATGGCTTTGCTGATGCTGA | -1.07
40 | TTCTTGGTGGTTACACTTCGGG | -1.05
